# This is a sample that favours compounds with a hit; in the whole collection about 2.2% have one here.
# GalR3 antagonist: human GalR3 antagonism | O60755 | 360,000 compounds, 0.44% hits | AID 651719 | HEK293 GalR3-CNG cAMP membrane potential fluorescence; galR3 body fused to GalR1 C-terminus | inhibition, % at 3 µM;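 active = inhibition above the screen-wide average plus 3 SD, cut at about 13% in these data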;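 note: forskolin and galanin both at EC90 stimulate the cells; cAMP rise reported by CNG channel membrane potential dye signal; 0% = forskolin plus galanin with DMSO and 100% = forskolin alone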
# Target sequence (O60755 1-299 limits assumed): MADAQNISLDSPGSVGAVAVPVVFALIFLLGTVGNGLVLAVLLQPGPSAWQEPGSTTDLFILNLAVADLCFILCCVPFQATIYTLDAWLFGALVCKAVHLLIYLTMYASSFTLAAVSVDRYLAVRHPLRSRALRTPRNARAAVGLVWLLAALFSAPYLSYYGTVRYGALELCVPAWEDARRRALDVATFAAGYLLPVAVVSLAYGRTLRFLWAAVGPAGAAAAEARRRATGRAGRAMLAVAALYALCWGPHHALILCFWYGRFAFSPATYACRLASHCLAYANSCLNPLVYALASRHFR
# HIF act: HIF pathway transcriptional activation; 300,000 compounds, 0.32% hits; AID 1910; activation, % at 7.5 µM (by protocol); U2OS HRE-luciferase reporter, luminescence; normalized: DMSO 0%, desferrioxamine 100%;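 active = mean activation of at least 10% of the iron chelator positive control signal, with at least half of replicates also reaching 10%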
# SMARCA2 act: SMARCA2 function activation, primary screen. MG213 cells, MMTV-luciferase reporter, dexamethasone, overnight. activation, % at 9.1 µM. 370,000 compounds, 1% hits. AID 652017; in the data active = activation above about 7.8%;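 note: 0% = vehicle wells and 100% = reference activator wells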
# FXN GAA850 act: frataxin GAA850 promoter activation; 360,000 compounds, 0.56% hits; activation, % at 6 µM; HEK293 lucGAA850 FXN promoter luciferase reporter, 24 h; percent of 10 µM SAHA response;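 active = activation above the average of all compounds screened plus 3 SD, cutoff fixed separately per campaign, cut at about 7.5% in these data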;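 note: 0% = DMSO wells and 100% = 10 µM SAHA wells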
# Hsp70 act: switches on Hsp70 transcription. HeLa Hsp70 promoter luciferase reporter, luminescence; scaled: vehicle 0, proteasome-inhibitor control 100%. activation, % at 10 µM. 200,000 compounds, 0.04% hits;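 active = activation above the mean across all tested compounds plus 3 SD, cutoff set per campaign, cut at about 5.5% in these data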;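 note: 100% = MG132 at 30 µM as the positive control and 0% = DMSO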
# GAA30 FXN cntr: counter-screen for GAA850 frataxin promoter activators: GAA30 promoter activation; shares compounds with FXN GAA850 act; HEK293 lucGAA30 FXN promoter luciferase, 24 h; DMSO = 0%, 5 µM ipriflavone = 100%; 1,900 compounds, 66% hits; activation, % at 6 µM;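 active = mean activation above the mean of solvent-only control wells plus 3 SD, cut at about 22% in these data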;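 note: counterscreen of GAA850 promoter hits where activity marks nonselective or luminescence artifacts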
# FXN GAA850 conf: GAA850 FXN promoter activation confirmation; HEK293 lucGAA850 FXN promoter luciferase reporter, 24 h; 100% = activation by SAHA; activation, % at 6 µM; 1,900 compounds, 86% hits; shares compounds with FXN GAA850 act;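 active = mean activation above a set limit taken from the primary screen, cut at about 8% in these data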;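 note: 0% = DMSO wells and 100% = 10 µM SAHA wells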
# * marks the source's active call; other numbers are inactive results; nt = no result given.
SMILES,GalR3 antagonist,HIF act,SMARCA2 act,FXN GAA850 act,Hsp70 act,GAA30 FXN cntr,FXN GAA850 conf
CCOCCCNC(=O)C1CCC(CNS(=O)(=O)c2ccc(F)cc2)CC1 (stereo not given),2,0,-3,0,-1,nt,nt
CC(NC(=O)COC(=O)[C@@H]1CCCN1S(=O)(=O)c1ccccc1F)C12CC3CC(CC(C3)C1)C2 (stereo not given in full),-2,0,4,8.8*,0,28*,15*
CCOC(=O)[C@@]12CCC3=C1N(CCC3)C(=O)[C@H](CC(=O)N1CCCCC1)C2,nt,nt,-2,nt,nt,nt,nt
COc1ccc(C(=O)/C=C/Sc2nc3ccccc3o2)cc1,-5,3,1,9.8*,nt,5,5
COc1c(O)ccc(/C=N/NC(=O)c2ccc3c(c2)OCCO3)c1[N+](=O)[O-],1,nt,5,7.7*,nt,71*,19*
COCC(=O)Nc1nnc(-c2ccc(C(C)(C)C)cc2)s1,-2,1,2,8.3*,0,124*,37*
CC1=C([N+](=O)[O-])C(c2cccc(Br)c2)C2=C(N1)c1ccccc1C2=O (stereo not given),-6,2,2,15*,0,-13,35*
COc1ccc(F)cc1-c1cc(C(C)=O)c2n(c1=O)CCC2,nt,nt,-2,nt,nt,nt,nt
COc1ccc(C2CC(=O)C(c3ccccc3OC)=CN2Cc2ccccc2)cc1 (stereo not given),-4,nt,-3,nt,nt,nt,nt
COc1ccc(Cl)cc1CC1(C)C(=O)Nc2ccc(-c3ccccc3OC)cc21 (stereo not given),-4,nt,-6,12*,nt,33*,12*
O=C1C2C3CCC(C3)C2C(=O)N1CNc1ccccc1 (stereo not given),-2,0,1,-1,0,nt,nt
COc1ccc(CN(CCN2CCOCC2)C(=O)c2ccc(F)cc2Cl)cc1OC,nt,nt,-7,nt,nt,nt,nt
COc1ccc2ccccc2c1C=NNC(=O)CN1CCN(Cc2ccccc2)CC1,nt,nt,-5,nt,nt,nt,nt
Cc1oc(=O)c(NC(=O)c2ccccc2)cc1C(N)=O,-7,0,3,1,0,nt,nt
Nc1nc(CSC(=S)N2CCOCC2)nc(Nc2ccc(F)cc2)n1,2,2,2,6,0,nt,nt
COc1cccc(CN(C)C(=O)[C@@H](Cc2ccccc2)NC(=O)[C@H]2O[C@@H](n3ccc(=O)[nH]c3=O)[C@H](O)[C@@H]2O)c1,-7,nt,-1,nt,nt,nt,nt
CCN(CC)S(=O)(=O)c1ccc2c(c1)C(=NO)c1cc(S(=O)(=O)N(CC)CC)ccc1-2,1,-3,-4,10*,0,-11,19*
CCCCN1CN2CCc3ccccc3C2CS1(=O)=O (stereo not given),nt,nt,-3,nt,nt,nt,nt
C[C@H]1Cn2nncc2Cn2c3ccccc3c(=O)n21,nt,nt,0,nt,nt,nt,nt
C=CC[C@@]1(c2ccccc2)Oc2ccccc2-c2nc3ccccc3nc21,nt,nt,-1,nt,nt,nt,nt
COC(=O)[C@]12C[C@H](CC(=O)N3CCOCC3)C(=O)N(Cc3ccco3)C1=C[C@H](C(C)(C)C)O[C@@H]2C,nt,nt,2,nt,nt,nt,nt
COCCCNc1nc2c(-c3ccc(C)cc3)nnn2c2ccccc12,-3,0,7,7.7*,nt,92*,39*
CCn1c(SCC(=O)Nc2oc(-c3ccccc3)c(-c3ccccc3)c2C#N)nnc1-c1cc(OC)cc(OC)c1,nt,0,nt,13*,0,12,1
CCCC[C@H]1C2CC(OC(=O)NCc3ccc(Cl)cc3)C(C2)[C@H]2CCCCN21 (stereo not given in full),nt,nt,-3,nt,nt,nt,nt
Nc1nc(N)nc(-c2cc(O)ccc2O)n1,-1,nt,1,-7,nt,nt,nt
SMILES,GalR3 antagonist,HIF act,SMARCA2 act,FXN GAA850 act,Hsp70 act,GAA30 FXN cntr,FXN GAA850 conf
COc1ccc(N2C(=O)CC(N(CCc3ccc(OC)c(OC)c3)C(=S)Nc3ccccc3)C2=O)cc1 (stereo not given),-5,1,-5,8.4*,0,1,11*
COc1ccccc1-c1nc(-c2ccc(C)nc2OC)no1,-1,5,4,8.8*,0,121*,40*
COC(=O)C1=C(C(=O)OC)[C@]2([C@@H]3CC=CCN[C@@H](Cc4ccccc4)C(=O)N3Cc3ccccc3)C=C[C@H]1O2,-7,nt,0,9.1*,nt,1,7
CC(C)c1ccc(NC(=O)NN2CCOCC2)cc1,-5,2,2,8.0*,0,85*,33*
CC(C)C1=CC2C3C(=O)N(c4ccccc4)C(=O)C3C1C(=O)C2(C)O (stereo not given),-4,nt,-1,nt,nt,nt,nt
COC(=O)c1cc2c(c3c4cc(F)ccc4n(S(=O)(=O)c4ccccc4)c13)C(=O)N(Cc1ccccc1)C2,-6,nt,4,nt,nt,nt,nt
C/C(=N/NC(=O)c1ccc(Br)o1)c1cccc(NC(=O)c2ccc(F)cc2)c1,3,2,7,3,nt,nt,nt
COC[C@H]1CCCN1c1ccc2c(c1)O[C@H](C)CCN(C1CC1)S2(=O)=O,nt,nt,-1,nt,nt,nt,nt
O=C(OCc1cn(Cc2ccc(F)cc2F)nn1)N1CCOCC1,nt,nt,-2,nt,nt,nt,nt
O=C(NCc1ccco1)c1cc(-c2ccccc2)on1,-6,12*,0,9.1*,0,105*,37*
O=C1NC(=O)C2C3C=CC(C12)C1C(=O)NC(=O)C31 (stereo not given),-4,nt,-7,nt,nt,nt,nt
C=CCNCCCCOc1ccc(OCc2ccccc2)cc1,-9,0,8,9.1*,0,102*,49*
O=S1(=O)CC(N2CCCC2)CN1 (stereo not given),nt,nt,-3,nt,nt,nt,nt
CCCCNC(=O)N1CCC(c2nc3ccc(Cl)cc3[nH]2)CC1,nt,nt,-4,nt,nt,nt,nt
C#CCN(Cc1ccco1)C(=O)c1nnc2c3cc(OC)ccc3n(S(=O)(=O)c3ccc(OC)cc3)c2n1,-2,nt,-2,nt,nt,nt,nt
Cc1cccc(NC(=O)Nc2ccc(C#N)cc2)n1,2,8,4,20*,0,103*,105*
Cc1ccc(-c2cc(C(=O)NN=Cc3cccc4ccccc34)[nH]n2)cc1C,nt,nt,-5,nt,nt,nt,nt
COc1ccccc1C(=O)N1CCC2CCN(C(=O)OC(C)(C)C)C2C1 (stereo not given),1,nt,-6,nt,nt,nt,nt
CCCCc1c(-c2ccccc2OC)ncn1Cc1cccc(F)c1F,-6,nt,-1,nt,nt,nt,nt
COc1ccc(CCNC(=O)c2cc(-c3ccccc3)on2)cc1OC,-9,nt,2,10*,0,62*,33*
N#Cc1c(-c2ccccc2)cc(C2CC2)nc1N,-2,-1,1,8.3*,0,13,9.5*
COc1cc2c(cc1NC(=O)C1CCCO1)oc1ccccc12 (stereo not given),-5,0,3,8.6*,0,109*,31*
